Where “and” joins values, the source holds several entries; their conditions need not be identical. Identical values can stand only once. Inconclusive results are not listed. A number with no mark means an inactive call. Calls of active or inactive are those of the source. The call rests on the fitted dose curve; in most records, active means well fitted inhibition curve with a large enough effect in the repeat runs; inconclusive means weak or mixed curves; inactive means no such curve, though single readings can be large or run the other way.
Assay: qHTS assay to identify small molecule antagonists of the thyroid receptor (TR) signaling pathway (AID 743065); further: nearly all actives have a fitted effect of over 55% in size
Conditions: GH3.TRE-Luc, T3-stimulated luciferase inhibition, 23.5 h; series mostly up to 70.3 µM; activity, negative = inhibition: at the top concentration
Text: U.S. Tox21 Program National Center for Advancing Translational Sciences [NCATS] NIH Chemical Genomics Center [NCGC] U.S. Environmental Protection Agency [EPA] National Institutes of Environmental Health Sciences [NIEHS] National Toxicology Program [NTP] U.S. Food and Drug Administration [FDA] Tox21 Assay Overview: Thyroid receptor (TR), a nuclear hormone receptor, plays an important role in development, proliferation, differentiation, metabolism, brain function, and cardiovascular system. […] To profile the Tox21 10K compound library in TR signaling, a cell-based GH3-TRE-Luc assay (GH3.TRE-Luc cell line, developed by the laboratory of Dr. Albertinka J. Murk, Wageningen University) was used to measure the inhibition of TR. GH3 (rat pituitary tumor) cells stably expressing a TR activity sensor consisting of two TR response elements and a luciferase reporter gene.
Tox21 Assay Protocol Summary: GH3.TRE-Luc cells were dispensed at 1500 cells/4 uL/well into 1536-well white solid bottom plates using a Multidrop Combi dispenser (Thermo Fisher Scientific Inc., Waltham, MA). After the assay plates were incubated at 37 C for 4 hours, 23 nL of library compound or DMSO controls was transferred to the assay plates by a pintool station (Kalypsys, San Diego, CA), followed by addition of 1 ul of T3 (1 nM, final concentration in the wells) to stimulate TR transactivation. The assay plates were incubated at 37 C for 23.5 h, and then 1 uL of CellTiter-Fluor reagent (Promega, Madision, WI) of measuring cytotoxicity was added to each well using a Bioraptr Flying Reagent Dispenser (FRD) workstation (Beckman Coulter, Indianapolis, IN, USA). The plates were incubated at 37 C and 5% CO2 for additional 30 min, and fluorescence intensity was measured by a ViewLux plate reader (PerkinElmer, Shelton, CT). For measuring luciferase reporter gene activity, 4 uL of ONE-Glo Luciferase Assay reagent (Promega) was added to each well using a Bioraptr FRD (Beckman Coulter), followed by 30 min incubation at room temperature. The luminescence intensity of plates was recorded by a ViewLux plate reader (PerkinElmer, Shelton, CT).
On the % scale 0 is the no-effect control and ±100 the full control effect; potency means the concentration at half of the fitted maximal effect.

Question: Which “activity, negative = inhibition” value does the source give for `Cc1c(N)cccc1[N+](=O)[O-]` here?
Answer: Its value is 17.3% [at 95 µM].

Question: Which “activity, negative = inhibition” value does the source give for `CCO[Si](CCCCl)(OCC)OCC` here?
Answer: The value was 18.6%.

Question: Which “activity, negative = inhibition” value does the source give for `Cc1ncc(CO)c(C=O)c1O` here?
Answer: Its value is 0.0138%.

Question: Which “activity, negative = inhibition” value does the source give for `CCCCC/C=C\C/C=C\CCCCCCCC(=O)NC(C)c1ccccc1` (stereo not given) here?
Answer: Its value is -5.92%.

Question: Which Potency does the source give for `Cc1cc(N)c2cc(NC(=O)Nc3ccc4nc(C)cc(N)c4c3)ccc2n1` here?
Answer: The Potency was 29.8 µM (active).

Question: With `O=C(O)c1ccco1` as the compound, how does the “activity, negative = inhibition” value read?
Answer: The value was 13.1%.

Question: For `NCc1ccccc1Sc1ccccc1CO`, which “activity, negative = inhibition” value is on record?
Answer: Its value is -21.9%.

Question: Which “activity, negative = inhibition” value does the source give for `O=C1OC(=O)C2C3C=CC(C3)C12` (stereo not given) here?
Answer: The value was 1.25%.

Question: Which Potency does the source give for `CC(C)OC(=O)C(C)N(C(=O)c1ccccc1)c1ccc(F)c(Cl)c1` (stereo not given) here?
Answer: The Potency was 61.1 µM (active).

Question: For `CCCCCCCCCCCC(=O)OC[C@@H](O)[C@H]1OC[C@H](OCCO)[C@H]1OCCO`, which “activity, negative = inhibition” value is on record?
Answer: Its value is -13.7%.

Question: For `O=C(O)CNCC(=O)O`, which activity, negative = inhibition is on record?
Answer: The activity, negative = inhibition was -3.78% [at 8.44 µM].

Question: With `O=C(c1ccc(F)cc1)C1CCN(CCn2c(=S)[nH]c3ccccc3c2=O)CC1` as the compound, how does the “activity, negative = inhibition” value read?
Answer: Its value is -28.1%.

Question: With `Brc1c2ccccc2cc2ccccc12` as the compound, how does the “activity, negative = inhibition” value read?
Answer: Its value is -12.5% [at 95 µM].

Question: Which “activity, negative = inhibition” value does the source give for `CC1OC(=O)C(C)OC1=O` (stereo not given) here?
Answer: The value was 12.2%.

Question: For `CCOC(=O)COC(=O)c1cc(Oc2ccc(C(F)(F)F)cc2Cl)ccc1[N+](=O)[O-]`, which “activity, negative = inhibition” value is on record?
Answer: Its value is -19.1%.

Question: Which Potency does the source give for `Cc1oc2c(NC(=O)c3c(Cl)cccc3Cl)cccc2c1C(C)(C)O` here?
Answer: Its Potency is 7.7 µM (active).

Question: Which “activity, negative = inhibition” value does the source give for `C=CCOC(=O)CCC1CCCCC1` here?
Answer: The value was 11.6%.

Question: For `COC(=O)c1ccc(I)cc1S(=O)(=O)NC(=O)Nc1nc(C)nc(OC)n1`, which “activity, negative = inhibition” value is on record?
Answer: The value was 14.9%.

Question: For `C=CC(=O)OCCOCCOCCOCCOC(=O)C=C`, which Potency is on record?
Answer: Its Potency is 15.4 µM (active) and 27.1 µM (active).

Question: With `O=P(O)(OCc1ccccc1)OCc1ccccc1` as the compound, how does the “activity, negative = inhibition” value read?
Answer: Its value is 2%.

Question: For `COc1cc(Cl)ccc1Oc1ccc(Cl)cc1Cl`, which Potency is on record?
Answer: Its Potency is 52.9 µM (active).

Question: For `Nc1ncn([C@H]2C[C@H](O)[C@@H](CO)O2)c(=O)n1`, which “activity, negative = inhibition” value is on record?
Answer: Its value is 31.3%.

Question: For `CC(=O)OC[C@H]1O[C@@H](n2ncc(=O)[nH]c2=O)[C@H](OC(C)=O)[C@@H]1OC(C)=O`, which “activity, negative = inhibition” value is on record?
Answer: Its value is 0.989%.

Question: Which Potency does the source give for `O=C(O)c1ccc(-n2nc(-c3ccccc3O)nc2-c2ccccc2O)cc1` here?
Answer: Its Potency is 29.8 µM (active).

Question: With `CCCCNc1ccc(C(=O)OCCOCCOCCOCCOCCOCCOCCOCCOCCOC)cc1` as the compound, how does the “activity, negative = inhibition” value read?
Answer: Its value is 0.0415% [at 32.5 µM].

Question: For `c1ccc(C(O[C@H]2CCCN(CCc3ccc4c(c3)OCO4)C2)c2ccccc2)cc1`, which Potency is on record?
Answer: The Potency was 26.6 µM (active).

Question: Which “activity, negative = inhibition” value does the source give for `CCCCCCCCO[C@@H]1O[C@H](CO)[C@@H](O)[C@H](O)[C@H]1O` here?
Answer: The value was 1.32%.

Question: Which Potency does the source give for `COc1cc(C(=O)OCCCN2CCCN(CCCOC(=O)c3cc(OC)c(OC)c(OC)c3)CC2)cc(OC)c1OC` here?
Answer: The Potency was 13.3 µM (active).

Question: With `C1CCCNCCC1` as the compound, how does the “activity, negative = inhibition” value read?
Answer: The value was -13.3%.

Question: For `COC(=O)C1=C(C)NC(COC(N)=O)=C(C(=O)OC(C)C)C1c1cccc(Cl)c1Cl` (stereo not given), which Potency is on record?
Answer: Its Potency is 16.8 µM (active).

Question: For `Cc1ccccc1S(=O)(=O)O`, which “activity, negative = inhibition” value is on record?
Answer: The value was 11.8% [at 95 µM].

Question: With `NCCCN1CCOCC1` as the compound, how does the “activity, negative = inhibition” value read?
Answer: The value was 3.43%.

Question: For `O=C(OCCCCCCOC(=O)c1ccccc1)c1ccccc1`, which “activity, negative = inhibition” value is on record?
Answer: The value was 4.75%.

Question: For `CCOC(=O)c1cccnc1`, which “activity, negative = inhibition” value is on record?
Answer: Its value is 0.0008%.

Question: For `Cc1cccc(C)c1NC(=O)CN(CC(=O)O)CC(=O)O`, which “activity, negative = inhibition” value is on record?
Answer: Its value is 4.37%.

Question: For `CCNc1cc(O)ccc1C`, which “activity, negative = inhibition” value is on record?
Answer: Its value is -11.9%.

Question: With `O=C(O)C1(C(=O)Nc2ccc(Cl)cc2Cl)CC1` as the compound, how does the Potency read?
Answer: Its Potency is 68.6 µM (active).

Question: For `C[C@@H](c1ncncc1F)C(O)(Cn1cncn1)c1ccc(F)cc1F` (stereo not given in full), which “activity, negative = inhibition” value is on record?
Answer: The value was 3.04%.

Question: With `Clc1ccc2c(c1)CCc1cccnc1C2=C1CCNCC1` as the compound, how does the Potency read?
Answer: Its Potency is 9.44 µM (active).

Question: With `C#C[C@]1(O)CC[C@H]2[C@@H]3CCc4cc(OC5CCCC5)ccc4[C@H]3CC[C@@]21C` as the compound, how does the Potency read?
Answer: Its Potency is 16.8 µM (active).

Reference: PubChem BioAssay (Tox21)
